Screening data from PubChem BioAssay.
DT40 TDP1 CPT: DT40-hTDP1 cell growth loss with CPT. Potency, µM (doses to about 46.2 µM), without a hit: top-dose activity change, negative = growth inhibition, most hits filed as inhibitors. chicken DT40 Tdp1-/-;hTDP1 cells + 20 nM CPT, ATP luminescence, 48 h. hit rate 12% among 420,000. AID 686979; also: potency is read from the fitted curve at half-maximal effect; nearly all actives have a fitted effect of over 55% in size
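Cell growth measured by CellTiter-Glo luminescence after a minimum 48 h, 37 C compound exposure with 20 nM CPT in Tdp1-knockout DT40 cells stably expressing hTDP1, seeded 400/well; qHTS titration format.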
RORgamma inh: inhibitors of mouse ROR gamma transcriptional activity; P51450; Drosophila S2 Gal4-RORgamma UAS-luciferase reporter, 20 h; Potency, µM (top dose mostly 53.6 µM), inactives show at the highest dose activity change, negative = inhibition, most hits filed as inhibitors; hit rate 5.4% among 310,000; AID 2551; also: potency is read from the fitted curve at half-maximal effect; nearly all actives have a fitted effect of over 60% in size
Target sequence (P51450 whole entry, looked up, the tested form may be a part): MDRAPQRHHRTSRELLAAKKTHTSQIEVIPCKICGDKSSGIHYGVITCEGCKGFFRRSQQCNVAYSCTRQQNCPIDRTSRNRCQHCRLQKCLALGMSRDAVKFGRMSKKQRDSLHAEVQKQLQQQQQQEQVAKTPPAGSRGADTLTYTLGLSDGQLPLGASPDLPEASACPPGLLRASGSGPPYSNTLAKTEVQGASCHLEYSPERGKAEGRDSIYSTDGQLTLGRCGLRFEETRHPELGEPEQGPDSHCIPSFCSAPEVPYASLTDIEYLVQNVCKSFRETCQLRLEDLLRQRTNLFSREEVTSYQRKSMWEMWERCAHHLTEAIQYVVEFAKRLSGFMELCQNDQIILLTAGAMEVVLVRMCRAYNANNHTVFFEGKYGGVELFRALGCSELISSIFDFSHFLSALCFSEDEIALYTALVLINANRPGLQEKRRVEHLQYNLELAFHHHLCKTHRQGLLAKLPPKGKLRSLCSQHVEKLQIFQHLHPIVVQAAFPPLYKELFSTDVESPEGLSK
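Drosophila Schneider cells stably carrying a metallothionein-driven Gal4 DBD–ROR gamma fusion and a UAS-Photinus luciferase reporter were exposed to compound for 1 hr, then induced with copper sulfate (700 uM final) for 20 hr at ambient temperature before luminescence reading.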
Gal4-VP16 FLuc: inhibits Gal4-VP16 luciferase reporter, ROR gamma counter-screen. Drosophila S2 Gal4-VP16 UAS-luciferase, luminescence, 20 h. Potency, µM (series often up to 53.6 µM), for the others: at the highest dose activity, negative = inhibition, most hits filed as inhibitors. hit rate 3.5% among 310,000. AID 2546;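 also: Gal4-VP16 expression switched on by copper sulfate through the metallothionein promoter; potency is read from the fitted curve at half-maximal effect; nearly all actives have a fitted effect of over 50% in size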
IL-1B inflam inh: inflammasome signaling inhibition, IL-1 beta readout. THP-1 LPS/ATP IL-1B secretion, AlphaLISA, 16 h; hits give low values. hit rate 4.7% among 360,000. activity change, % at 57.5 µM; in the data active = activity change below about -50%; inconclusive = mostly about -30% to -49%
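THP-1 cells pretreated 1 hr with compounds (up to 57.5 uM final), then stimulated with LPS (250 ng/mL final) plus ATP (1.25 mM final); secreted IL-1B measured by AlphaLISA after 16 hr, decreased signal indicating inhibition.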
ELG1 DNA repair: blocks ELG1-dependent DNA repair in HEK293T cells | hit rate 2.3% among 330,000 | HEK293T ELG1-luciferase reporter, luminescence, 16 h; DNA damage induced by 5-fluorouridine | AID 504467 | Potency, µM (titrated, usually from 46.1 µM), for the others: at the top dose activity change, negative = inhibition, hits mostly inhibitors; also: potency is read from the fitted curve at half-maximal effect; nearly all actives have a fitted effect of over 55% in size
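Step one: seed 2,000 cells per well. Step two: pin-transfer compound or DMSO alongside 5-fluorouridine. Step three: incubate 16 hr, 37 °C, 5% CO2. Step four: add ONE-Glo, wait 30 min, read luminescence.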
DT40 TDP1 no CPT: qHTS for Inhibitors of human tyrosyl-DNA phosphodiesterase 1 (TDP1): qHTS in cells in absence of CPT | DT40 Tdp1-/- hTDP1 cells, no CPT, ATP luminescence, 48 h | Potency, µM (highest dose often 46.2 µM), for inactives: top-dose activity change, negative = growth inhibition, usual class: inhibitors | hit rate 15% among 420,000; also: potency is read from the fitted curve at half-maximal effect; nearly all actives have a fitted effect of over 55% in size
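No-CPT arm: Tdp1-/-;hTDP1 DT40 cells (400/well) plus compounds, incubated ≥48 hr at 37 °C. Readout CellTiter-Glo luminescence.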
* hit, by the source's call; ? = inconclusive; . = no result shown; [ ] = remark or other dose. The list is not random: actives were taken first. Their share in the collection is about 21%. Unless noted, calls follow the shape of the dose curve; as a rule, active = well fitted curve in the direction sought with a large enough effect; inconclusive = small, poorly fitted or top-dose-only effect, or another doubt; inactive = no such curve, though single readings can be large; an effect the other way counts as inactive or inconclusive. % is scaled to controls: 0 for no effect and ±100 for the full control effect.

SMILES	DT40 TDP1 CPT	RORgamma inh	Gal4-VP16 FLuc	IL-1B inflam inh	ELG1 DNA repair	DT40 TDP1 no CPT
CC1(C)CC(=O)C=C(c2ccc(-c3cnc4ccccc4c3)cc2)C1=O	?	.	.	-4.4	.	23.1µM*
Cc1n[nH]c(C)c1CCOc1ccc(C(C)C)cc1	?	?	?	23.4	.	?
N[C@H](CSC(c1ccccc1)(c1ccccc1)c1ccccc1)C(=O)O	.	9.4%	3.6%	.	.	.
CC1CCN(S(=O)(=O)c2ccc(NC(=O)C3CC3)cc2)CC1	?	13.8%	0.9%	16.5	?	-23.5%
CN(C)c1ccc(C(CNS(=O)(=O)c2ccc([N+](=O)[O-])cc2)N2CCOCC2)cc1 (stereo unspecified)	-18.1%	.	.	-15.5	4.6%	-18.1%
CCOc1ccc(/C=C/c2c([N+](=O)[O-])c(=O)n(C)c(=O)n2C)cc1	13.2%	-19.9%	-9.9%	-93.3*	?	?
O=C(CCn1nnnc1CN1CCOCC1)N1CCC(c2ccccc2F)C1 (stereo unspecified)	-14.9%	-21.7%	-1.0%	39.3	-0.5%	12.2%
Cc1c(C(=O)Nc2cc(F)cc(F)c2)cnn1-c1ccccc1	13µM*	0.4%[1.91 µM]	-28.3%	-17.8	?	11.6µM*
Cc1ccc(NC(=O)COc2ncnc3ccccc23)cc1S(=O)(=O)N1CCOCC1	-31.0%	33.0%	-2.3%	3.1	-29.3%	?
CCC(=O)OC1C(N(C)C)CC(C)O[C@H]1O[C@H]1[C@H](C)[C@@H](O[C@H]2CC(OC)[C@@H](O)C(C)O2)[C@H](C)C(=O)O[C@@H](CC)[C@](C)(O)[C@@H](O)[C@H](C)C(=O)[C@@H](C)C[C@]1(C)O (stereo partly specified)	.	7.9%	-10.8%	.	.	.
CCOc1ccc(C2CC(=O)n3nc(-c4ccc(C)cc4)nc3S2)cc1OC (stereo unspecified)	2.5%	.	.	.	.	-1.6%
Cc1cc(C)c2nc(NC(=O)C3CSC4(C)CCC(=O)N34)sc2c1 (stereo unspecified)	-44.9%	.	.	-0.2	12.5%	3.66µM*
COc1cc(C(F)(F)F)c(C(=O)N(C)Cc2cc(Cl)cc(Cl)c2)cn1	?	25.6%	-7.4%	15.0	?	14.6µM*
Cc1cc(C(=O)NCc2nnc3n2CCN(Cc2ccc(F)cc2F)CC3)c(C)o1	-24.9%	.	.	.	.	-8.7%
N#Cc1cc([N+](=O)[O-])ccc1Oc1cccc(/C=N/NC(=O)c2cccc(Cl)c2)c1	?	?	-16.7%	?	?	20.6µM*
Cc1c(NC(=O)c2sc3ccccc3c2Cl)cccc1-c1nc2ccccc2o1	-10.5%	.	.	.	.	-7.7%
Cc1cc(=O)[nH]c(SCC(=O)Nc2cccc(C(F)(F)F)c2)n1	?	-5.4%	?	26.1	4.4%	?
COc1cc2c(C(=O)N3CCN(c4cc(Cl)ccc4C)CC3)cn(CC(C)C)c(=O)c2cc1OC	?	.	.	.	.	-18.2%
CCCC(=O)N1CCN(c2ccc(NC(=O)c3ccco3)cc2)CC1	-3.9%	13.8%	-1.8%	23.9	?	4.4%
CC[C@H](C)[C@@H](CO)NC(=O)[C@H]1O[C@@H](n2ccc(N)nc2=O)[C@H](O)[C@@H]1O	-10.8%	.	.	26.4	.	-7.2%
COC(=O)NC(/C(C(=O)OC)=C(\C)NCc1ccccc1)c1cccc(F)c1 (stereo unspecified)	.	-10.1%[10 µM]	-1.1%[10 µM]	.	.	.
COc1ccc(-c2oc3c(c2C(=O)OCCO)C(OCCCO)CCC3)cc1 (stereo unspecified)	?	.	.	4.8	.	?
Cn1cc(C(=O)c2ccc(Cl)cc2Cl)cc1C(=O)N/N=C(\N)COc1ccc(Cl)cc1Cl	?	1.41µM*	3.98µM*	-10.6	23.1µM*	?
CCCCN1C(=O)C(=O)NC[C@@H]1CC1CCCCC1	-11.8%	.	.	-3.0	.	?
CCN(C[C@H]1N[C@@](C)(C(=O)OC)[C@H]2C(=O)N(Cc3ccccc3)C(=O)[C@@H]12)S(=O)(=O)c1ccccc1	-5.8%	.	.	-2.1	2.4%	-5.4%
SMILES	DT40 TDP1 CPT	RORgamma inh	Gal4-VP16 FLuc	IL-1B inflam inh	ELG1 DNA repair	DT40 TDP1 no CPT
COc1ccc(CC(N)c2csc(NC(=O)c3ccc(F)cc3)n2)cc1 (stereo unspecified)	?	.	.	-54.1*	.	23.1µM*
Cc1ccc(CNC(=O)CSc2nc3[nH]ncc3c(=O)[nH]2)cc1	?	-10.0%	-5.6%	2.0	19.2%	?
C=CCNC(=O)Nc1ccc(F)c(Cl)c1	-18.9%	6.6%	-11.4%	-1.6	-1.0%	-9.9%
CCOC(=O)C1=NN(c2cccc(C)c2)C2(S1)SC(C(C)=O)=C(C)N2c1ccccc1 (stereo unspecified)	0.8%	4.3%	0.9%	-17.1	?	22.6%
N=C1C=CC(=C(c2ccc(N)cc2)c2ccc(N)cc2)C=C1	2.91µM*	-19.1%	?	0.0	.	3.26µM*
CCOc1ccccc1NC(=O)c1cc(-c2cc(OC)c(OC)c(OC)c2)nc2ccccc12	10.3µM*	-1.1%	1.0%	1.3	?	7.31µM*
COc1ccc(NC(=S)NCCc2ccccc2)c(OC)c1	?	11.2µM*	17.8µM*	-2.1	-4.1%	?
O=c1c2cc(Cl)ccc2nc(-c2ccc([N+](=O)[O-])cc2)n1O	?	?	?	24.0	18.3µM*	?
COc1cc(/C=C/C(C)=NNc2ccccc2)ccc1O	3.66µM*	.	.	-93.5*	.	4.11µM*
Cc1cc(C)c(NC(=O)/C(=C/c2ccco2)c2ccccc2)c(C)c1	?	5.6%	5.3%	21.2	0.3%	?
COc1ccccc1NC(=S)NNC(=O)c1nn(C)c(C)c1Br	?	-42.4%	4.8%	-7.6	?	?
CC(C)C[C@H]1CN([C@@H](CC(C)C)CN2CCC[C@H]2CN2C(=O)C(=O)NC[C@@H]2Cc2ccc(O)cc2)C(=O)C(=O)N1CC1CCCCCC1	?	.	.	-52.4*	.	?
O=C(C1CN(C(=O)c2cc3cc(Cl)ccc3o2)c2ccccc2O1)N1CCCCC1 (stereo unspecified)	?	.	.	-25.6	?	?
CN(c1ccc(C(=O)N2CCN(Cc3ccccc3)CC2)cc1)S(=O)(=O)c1ccccc1	-28.2%	35.7%	-1.6%	?	?	14.6µM*
CC(OC(=O)c1cccnc1Cl)C(=O)Nc1ccc2c(c1)OCO2 (stereo unspecified)	?	.	.	12.5	?	20.6µM*
CN(c1ccccc1)S(=O)(=O)c1ccc(C(=O)N2CCCC2)cc1	-22.8%	.	.	28.8	3.2%	-28.7%
Cc1cc([N+](=O)[O-])ccc1NCc1ccccc1[N+](=O)[O-]	-14.8%	17.1%	-9.2%	-70.9*	14.4%	-23.8%
CCC(C(=O)Nc1nccs1)(C(F)(F)F)C(F)(F)F	-12.4%	7.08µM*	7.94µM*	-15.2	-6.0%	?
